Source: PubChem BioAssay
Calls of active or inactive are those of the source.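 The calls were made as follows, unless noted: active = inhibition above 20% together with a positive visual image hit; inconclusive = visual image hit but inhibition not above 20%; inactive = no visual image hit.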

Columns and labels:
[1] = inhibitors of TNFa-induced NFkB p65 translocation, primary screen, imaging, HUVEC, MLSMR starter and 10KST1 sets (AID 438); conditions: HUVEC TNFa-induced p65 nuclear translocation; cell count: measured here: nuclei count (cytotoxicity indicator), at 2.08 µM; inhibition: at 2 µM, stronger effect = higher value, 0% TNFa-plus-vehicle, 100% no-TNFa wells;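 also: compound added about 3h40 before a 20 min TNFalpha stimulation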;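 as to inhibition: signal is the nuclear over cytoplasmic p65 intensity ratio per well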
[2] = inhibitors of mutant huntingtin aggregation, primary screen, imaging, exon1htt(103Q)mCFP cells, high-content imaging (AID 483;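 active = visual image review flags a hit and inhibition of aggregation exceeds 20%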;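 also: compound exposure lasted 3 days before fixation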;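 as to nuclei count: percent of the per-plate median nuclei count of sample wells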); conditions: exon1htt(103Q)mCFP cell line, aggregate imaging, at 2 µM; inhibition of aggregation: stronger effect = higher value; nuclei count: measured here: cell count, toxicity
[3] = inhibitors of E-selectin induction by TNFa, primary screen, imaging, HUVEC, immunofluorescence, MLSMR starter and 10KST1 sets (AID 487;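 active = visually confirmed hit in the image check and inhibition above 20%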;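 as to inhibition: signal is fraction of cell area covered by stained E-selectin grains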;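 as to nuclei count: 100% = median nuclei count of all wells on the same plate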); conditions: HUVEC TNFalpha-induced E-selectin immunofluorescence imaging, at 2 µM; inhibition: stronger effect = higher value; nuclei count: measured here: cell number, toxicity
[4] = target: Voltage-gated potassium channel subunit beta-2 (Rattus norvegicus) (UniProt P62483); assay: KvBeta enzyme negative modulators, primary screen, biochemical, NADPH fluorescence (AID 622;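 active = fluorescence slope higher than the sample average by over 3 SD, cut at about -0.22 in these data, passing the limit was not always enough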;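 also: slope of raw intensity against log time taken from 70 to 1610 s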); conditions: recombinant KvBeta, 4-cyanobenzaldehyde reduction, at 10 µM, stronger effect = higher value
Voltage-gated potassium channel subunit beta-2 (Rattus norvegicus), sequence (P62483 whole entry, looked up): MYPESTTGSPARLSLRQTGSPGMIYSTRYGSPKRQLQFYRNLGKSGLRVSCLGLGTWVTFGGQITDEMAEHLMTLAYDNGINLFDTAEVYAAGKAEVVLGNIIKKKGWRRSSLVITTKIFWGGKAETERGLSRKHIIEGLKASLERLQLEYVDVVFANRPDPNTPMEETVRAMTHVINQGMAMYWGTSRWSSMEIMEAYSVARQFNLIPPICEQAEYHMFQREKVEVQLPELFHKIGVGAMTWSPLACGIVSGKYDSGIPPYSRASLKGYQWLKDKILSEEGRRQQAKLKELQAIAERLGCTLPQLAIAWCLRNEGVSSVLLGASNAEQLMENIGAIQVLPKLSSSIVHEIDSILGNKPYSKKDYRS

[5] = target: Voltage-gated potassium channel subunit beta-2 (Rattus norvegicus) (UniProt P62483); assay: KvBeta positive modulators, primary screen, biochemical, NADPH fluorescence (AID 623;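 active = NADPH fluorescence slope more negative than the mean of all samples by about 3 SD, 99.7% confidence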;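 also: fluorescence intensity change per second fitted from 20 to 320 s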); conditions: Recombinant KvBeta, NADPH fluorescence decrease slope, 10 min; at 10 µM; stronger effect = lower value
[6] = target: Alpha-2C adrenergic receptor (Homo sapiens) (UniProt P18825); assay: modulators of alpha2C/GIRK thallium flux, primary screen, cell-based, HEK293 alpha2C/GIRK1/2 (AID 624;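 active = fluorescence slope after compound addition differing from the mean of all screened samples at 99.7% confidence, in either direction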;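 also: slope of fluorescence ratio to pre-addition baseline per second over 15 to 24 s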); conditions: thallium flux BTC fluorescence, at 10 µM, actives lie on both sides
Alpha-2C adrenergic receptor (Homo sapiens), sequence (P18825 whole entry, looked up): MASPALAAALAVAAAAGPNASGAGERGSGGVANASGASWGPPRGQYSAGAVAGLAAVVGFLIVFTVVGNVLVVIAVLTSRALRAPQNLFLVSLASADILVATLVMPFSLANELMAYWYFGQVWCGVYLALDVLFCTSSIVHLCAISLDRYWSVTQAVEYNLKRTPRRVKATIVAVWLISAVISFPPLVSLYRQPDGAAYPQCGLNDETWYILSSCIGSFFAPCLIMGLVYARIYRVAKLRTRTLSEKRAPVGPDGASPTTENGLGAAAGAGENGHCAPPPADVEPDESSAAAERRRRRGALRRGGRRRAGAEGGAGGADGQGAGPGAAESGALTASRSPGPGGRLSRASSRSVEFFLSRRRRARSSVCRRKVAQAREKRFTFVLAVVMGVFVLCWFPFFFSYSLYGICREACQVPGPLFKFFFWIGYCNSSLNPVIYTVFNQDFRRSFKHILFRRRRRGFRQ

[7] = inhibitors of Sendai virus-induced IRF3 signaling, primary screen, TLR/RLR signaling modifier project, cell-based, Sendai virus stimulus, luciferase, 10K MLSCN set (AID 602276;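 active = inhibition at or above 50% at 10 µM; inactive = inhibition below 50%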;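 also: firefly luciferase from ISG56 promoter only with Renilla not read in this screen; 0% = Sendai virus plus DMSO and 100% = medium plus DMSO without virus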); conditions: HEK293 RL24 IRF3 luciferase reporter, at 10 µM, stronger effect = higher value
[8] = inhibitors of poly I:C-induced TLR3 signaling, primary screen, cell-based, poly I:C stimulus, luciferase, 10K MLSCN set (AID 602277;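 active = inhibition of the reporter signal at or above 50%; inactive = inhibition below 50%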); conditions: HEK293-TLR3 RL24 IRF3 luciferase reporter, at 10 µM, stronger effect = higher value

Cc1c(NC(=O)c2ccc(Br)o2)c(=O)n(-c2ccccc2)n1C
cell count [1]: 366
inhibition [1]: -5.9% (inactive)
inhibition of aggregation [2]: -13.4% (inactive)
nuclei count [2]: 114%
inhibition [3]: -74% (inactive)
nuclei count [3]: 129%
fluorescence slope [4]: -0.436 (inactive)
NADPH fluorescence slope [5]: -2.6e-05 (inactive)
slope [6]: 0.00344 (inactive)
inhibition [7]: 9.74% (inactive)
inhibition [8]: 34.3% (inactive)

O=C(CSc1nc2ccccc2o1)Nc1ccccc1
cell count [1]: 728
inhibition [1]: 11.1% (inactive)
inhibition of aggregation [2]: 0.9% (inactive)
nuclei count [2]: 100%
inhibition [3]: -10.4% (inactive)
nuclei count [3]: 106%
fluorescence slope [4]: -0.285 (inactive)
NADPH fluorescence slope [5]: -8e-06 (inactive)
slope [6]: 0.00667 (inactive)
inhibition [7]: -21.3% (inactive)
inhibition [8]: -87.6% (inactive)

O=C(NCCCN1CCOCC1)c1cc(-c2ccc(O)cc2)on1
cell count [1]: 614
inhibition [1]: -1.6% (inactive)
inhibition of aggregation [2]: -5.2% (inactive)
nuclei count [2]: 92.4%
inhibition [3]: -46.9% (inactive)
nuclei count [3]: 114%
fluorescence slope [4]: -0.565 (inactive)
NADPH fluorescence slope [5]: -3.8e-05 (inactive)
slope [6]: 0.00654 (inactive)
inhibition [7]: 2.55% (inactive)
inhibition [8]: -5.13% (inactive)

O=C(c1ccccc1)N1CCN(Cc2ccccc2Br)CC1
cell count [1]: 234
inhibition [1]: -2.5% (inactive)
inhibition of aggregation [2]: 23.9% (inactive)
nuclei count [2]: 77.4%
inhibition [3]: -25.8% (inactive)
nuclei count [3]: 96.1%
fluorescence slope [4]: -0.428 (inactive)
NADPH fluorescence slope [5]: -4.5e-05 (inactive)
slope [6]: 0.00425 (inactive)
inhibition [7]: 9.36% (inactive)
inhibition [8]: 4.59% (inactive)

C=CCn1c(CC#N)nnc1N1CCOCC1
cell count [1]: 481
inhibition [1]: 0.7% (inactive)
inhibition of aggregation [2]: -15% (inactive)
nuclei count [2]: 116%
inhibition [3]: -92% (inactive)
nuclei count [3]: 118%
fluorescence slope [4]: -0.487 (inactive)
NADPH fluorescence slope [5]: 2.7e-05 (inactive)
slope [6]: 0.00619 (inactive)
inhibition [7]: 6.66% (inactive)
inhibition [8]: 13.3% (inactive)

CCN(CC)S(=O)(=O)c1ccc(NC(=O)CN(c2cccc(F)c2)S(C)(=O)=O)cc1
cell count [1]: 426
inhibition [1]: 1.1% (inactive)
inhibition of aggregation [2]: -25.1% (inactive)
nuclei count [2]: 107%
inhibition [3]: -25.3% (inactive)
nuclei count [3]: 98.6%
fluorescence slope [4]: -0.449 (inactive)
NADPH fluorescence slope [5]: 2.5e-05 (inactive)
slope [6]: 0.00334 (inactive)
inhibition [7]: 8.61% (inactive)
inhibition [8]: 18.3% (inactive)

CCOc1ccc(Cc2nn[nH]n2)cc1
cell count [1]: 663
inhibition [1]: -3.2% (inactive)
inhibition of aggregation [2]: 10.3% (inactive)
nuclei count [2]: 90.5%
inhibition [3]: -38.6% (inactive)
nuclei count [3]: 141%
fluorescence slope [4]: -0.47 (inactive)
NADPH fluorescence slope [5]: -0.000245 (inactive)
slope [6]: 0.00563 (inactive)
inhibition [7]: 9.13% (inactive)
inhibition [8]: 16.7% (inactive)

Cc1ncc(CSc2nc3ccccc3[nH]2)c(N)n1
cell count [1]: 920
inhibition [1]: 11.9% (inactive)
inhibition of aggregation [2]: -17.1% (inactive)
nuclei count [2]: 115%
inhibition [3]: -37.5% (inactive)
nuclei count [3]: 109%
fluorescence slope [4]: -0.606 (inactive)
NADPH fluorescence slope [5]: -9.7e-06 (inactive)
slope [6]: 0.00699 (inactive)
inhibition [7]: 4.12% (inactive)
inhibition [8]: -10.7% (inactive)

COCCNC(=O)C(c1ccncc1)N(C(=O)Cn1nnc2ccccc21)c1ccc(OC)cc1 (centres undefined)
cell count [1]: 679
inhibition [1]: 8.2% (inactive)
inhibition of aggregation [2]: -3.2% (inactive)
nuclei count [2]: 100%
inhibition [3]: 8.4% (inactive)
nuclei count [3]: 99.8%
fluorescence slope [4]: -0.481 (inactive)
NADPH fluorescence slope [5]: -4.3e-05 (inactive)
slope [6]: 0.00706 (inactive)
inhibition [7]: -0.74% (inactive)
inhibition [8]: 25.1% (inactive)
